Source: PubChem (National Center for Advancing Translational Sciences (NCATS))
DT40 TDP1 CPT – DT40-hTDP1 cell growth loss with CPT; chicken DT40 Tdp1-/-;hTDP1 cells + 20 nM CPT, ATP luminescence, 48 h; Potency, µM (series often up to 46.2 µM), hits mostly inhibitors; hit rate 12% among 420,000; AID 686979; note: nearly all actives have a fitted effect of over 55% in size
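Cell growth measured by CellTiter-Glo luminescence after a minimum 48 h, 37 C compound exposure with 20 nM CPT in Tdp1-knockout DT40 cells stably expressing hTDP1, seeded 400/well; qHTS titration format.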
HT1080-NT tox – kills 2HG-producing HT-1080-NT fibrosarcoma cells. HT-1080-NT fibrosarcoma viability, CellTiter-Glo ATP luminescence, 48 h. Potency, µM (doses to about 46.1 µM), actives largely listed as cytotoxic. hit rate 1.6% among 360,000. AID 686970;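 note: NT is the 2HG producing partner of a matched IDH1 knockdown line; nearly all actives have a fitted effect of over 55% in size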
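750 cells/well, RPMI + 5% FBS; 2 h settle, compound pin-transfer, 48 h at 37 degrees C. CellTiter-Glo 10 min RT, luminescence. Normalized to DMSO and media-only wells.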
KB-V1 cytotox – KB-V1 MDR subline cytotoxicity. KB-V1 MDR cells viability, CellTiter-Glo, 72 h. Potency, µM (series often up to 46.1 µM), most hits filed as cytotoxic. hit rate 3.4% among 400,000. AID 1347076; note: nearly all actives have a fitted effect of over 60% in size
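Cytotoxicity via CellTiter-Glo luminescence after 72 h compound exposure at 37 degrees C. Cells: drug-selected KB-V1 line, DMEM phenol-red free plus 10% FBS. Compounds tested at multiple concentrations; normalized data fitted to concentration-effect curves.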
HT1080 IDH1KD tx – HT-1080 IDH1 knockdown cell toxicity (counter line) | HT-1080 IDH1 knockdown viability, ATP luminescence, 48 h | Potency, µM (series often up to 46.1 µM), hits mostly cytotoxic | hit rate 2% among 360,000 | AID 686971
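Using the IDH1-knockdown HT-1080 line run in the same batch and compound series as the NT line, viability after 48 h at 37 °C was determined by CellTiter-Glo luminescence and expressed as % activity.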
KB-3-1 tox – kills parental KB-3-1 adenocarcinoma cells. AID 1347075. hit rate 1.4% among 400,000. Potency, µM (titrated, usually from 46.1 µM), most hits filed as cytotoxic. KB-3-1 viability, CellTiter-Glo ATP luminescence, 72 h; note: nearly all actives have a fitted effect of over 60% in size
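Cytotoxicity in the drug-sensitive parental line KB-3-1 was scored as loss of CellTiter-Glo luminescence following 72 h incubation with compound. Values come from curve fitting of normalized concentration-response data.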
TDP1 cell noCPT – qHTS for Inhibitors of human tyrosyl-DNA phosphodiesterase 1 (TDP1): qHTS in cells in absence of CPT; DT40 Tdp1-/- hTDP1 cells, no CPT, ATP luminescence, 48 h; hit rate 15% among 420,000; AID 686978, 2013; Potency, µM (top dose mostly 46.2 µM), usual class: inhibitors; note: nearly all actives have a fitted effect of over 55% in size
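Growth kinetics read by CellTiter-Glo luminescence after ≥48 hr at 37 °C. Cells: DT40 Tdp1-/- stably carrying human TDP1, 400 per well, compound exposure in the absence of CPT (DMSO vehicle).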
Hits are given with their value; . = inactive; ? = inconclusive; / = no result shown; [ ] = dose if it differs, or a comment. Hits are enriched below; roughly 19% of the tested compounds scored in any of these assays. Calls come from the whole dose curve; as a rule, active = well fitted curve in the direction sought with a large enough effect; inconclusive = small, poorly fitted or top-dose-only effect, or another doubt; inactive = no such curve, though single readings can be large; an effect the other way counts as inactive or inconclusive.

SMILES	DT40 TDP1 CPT	HT1080-NT tox	KB-V1 cytotox	HT1080 IDH1KD tx	KB-3-1 tox	TDP1 cell noCPT
COCCn1c(SCC(=O)Nc2ccc(NC(C)=O)cc2)nc2ccccc2c1=O	.	.	.	?	.	?
CC(C)(C)NC(=O)CCN(/N=C/c1ccc([N+](=O)[O-])o1)C1=NS(=O)(=O)c2ccccc21	18.4µM	?	.	?	18.4µM	14.6µM
COc1cc2c(cc1OC)C(C)N(C(=O)c1cccc([N+](=O)[O-])c1)CC2 (stereo unspecified)	?	.	?	.	.	?
S=C(NCc1ccc(Cl)cc1)Nc1ccccc1	?	.	.	.	.	21µM
COc1ccc(C(=O)C[n+]2cn(C(F)F)c3ccccc32)c(F)c1	?	21µM	.	?	.	21µM
Cc1cccc(CSc2nc3c(c(-c4cccs4)c2C#N)CN(C)CC3)c1	?	.	.	.	.	?
O=C(COCc1cc(-c2cccs2)on1)NCc1ccccc1Cl	.	/	.	/	.	.
COc1ccc(N(CC(=O)Nc2cc(OC)c(OC)cc2C(=O)O)S(=O)(=O)c2c(C)noc2C)cc1	.	.	.	.	.	.
CCc1ccc(C(O)c2ncc(-c3ccc(C(F)(F)F)cc3)[nH]2)cc1 (stereo unspecified)	?	.	.	.	.	?
CCOC(=O)c1sc2nc(C)cc(C)c2c1N	.	.	.	.	.	.
O=C(CCCN1C(=O)/C(=C\c2cccs2)SC1=S)Nc1ccccn1	?	.	?	.	.	16µM
CC(C)(C)OC(=O)N1CCC(NC(=O)c2[nH]c(C(F)(F)F)nc2-c2ccccc2)CC1	.	.	.	.	.	?
COc1ccccc1P(=O)(Cc1ccccc1[N+](=O)[O-])c1ccccc1 (stereo unspecified)	?	.	?	.	.	14.6µM
CN(C)c1ccc(N2C(=NC(=O)CC3CCCCC3)SC3CS(=O)(=O)CC32)cc1 (stereo unspecified)	.	.	.	.	.	.
CC1=NN(C(=O)c2cc(C)nn2C)C(O)(C(F)(F)F)C1 (stereo unspecified)	0.65µM	.	.	.	.	0.92µM
Cc1ccc(S(=O)(=O)Nc2cccc3ncccc23)s1	0.92µM	?	?	?	5.8µM	1µM
CC1CCN(C(=O)CSC2=NS(=O)(=O)c3cc(F)ccc3N2)CC1	.	.	.	.	.	.
Cc1cc(OC(C)C(=O)N(Cc2ccco2)Cc2ccccc2F)cc(C)c1Cl (stereo unspecified)	21µM	/	/	/	/	13µM
CC(=O)N1CCc2c(sc(NC(=O)C3COc4ccccc4O3)c2C(N)=O)C1 (stereo unspecified)	21µM	.	?	.	.	?
O=C1Nc2ccccc2C1=Nc1cccc(Cl)c1	.	.	.	.	.	.
COCCCNC(=O)C1CCN(c2nc3ccc(C)cc3[nH]2)CC1	.	/	.	/	.	.
CCOc1ccc(NC(=S)N2CCC(C(N)=O)CC2)cc1	.	.	.	.	.	.
O=S(=O)(c1ccccc1)N1CCNCC1	.	.	.	.	.	.
CCc1cc2cc(C)cc(C)c2nc1SCC(=O)N1CCN(C(=O)c2ccco2)CC1	?	.	23.1µM	.[9.24 µM]	?	?
CCOC(=O)c1sc2ncnc(N3CCN(C(=O)OCC)CC3)c2c1C	15µM	.	.	.	.	?
SMILES	DT40 TDP1 CPT	HT1080-NT tox	KB-V1 cytotox	HT1080 IDH1KD tx	KB-3-1 tox	TDP1 cell noCPT
COc1ccc(Br)cc1C(=O)NC(=S)Nc1ccc(CN2CCOCC2)cc1	18.4µM	?	.	?	.	13µM
CCn1c(C)cc(/C=C2/SC(=S)N(CC(=O)O)C2=O)c1C	.	.	.	.	.	.
O=c1cc(O)c2c(=O)n(-c3ccccc3)c3c(c2o1)CCCCC3	.	.	16µM	.	.	.
c1ccc(CCNc2ncnc3scc(C4COc5ccccc5O4)c23)cc1 (stereo unspecified)	?	.	13µM	.	?	18µM
Cc1sc(NC(=S)NC(=O)c2ccco2)c(C(N)=O)c1C	.	.	.	?	.	.
CC(NC(=O)c1ccc(CSc2nc3ccncc3n2Cc2ccc(F)cc2)cc1)c1ccccc1 (stereo unspecified)	?	/	.	/	.	?
CCOc1ccc(NC(=O)N2CC(C)OC(C)C2)cc1 (stereo unspecified)	.	.	?	.	.	.
COc1ccc2[nH]c(=O)c(CNc3ccc(C)cc3C)cc2c1	5.8µM	.	.	.	.	21µM
O=C(NCc1ccccc1)C1=C[C@@H](c2csc3ccccc23)C[C@@H](OCCCCO)O1	1.6µM	.	?	?	5.8µM	1.6µM
